For five molecules, composite z-score and z-score results are on record in PubChem BioAssay.

A short description of test [1]: small molecules captured by biotinylated probe aFSTL3 – biochemical, small-molecule microarray, fluorescence 635/667, stem cell growth factor project, primary screen (AID 1064).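 Note: measures binding of the biotinylated anti-FSTL3 antibody to printed compounds.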 As to conditions: higher = more signal.
Test [2] can be described thus: binders from COS7 lysate, DM2A8 probe, primary screen, torsin A project, cell lysate, small-molecule microarray, fluorescence 635/667 (AID 1065). As to conditions: higher = more signal, COS7 lysate expressing mutant human TOR1A.
Test [3] is described as follows: small molecules captured by biotinylated probe aFGF2 – biochemical, small-molecule microarray, fluorescence 635/667, stem cell growth factor project, primary screen (AID 1067).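 Note: measures binding of biotinylated aFGF2 protein to printed compounds on slides; z-score merges feature fluorescence and signal-to-noise across triplicate slides.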 As to conditions: higher = more signal.
Test [4] can be described thus: small molecules captured by biotinylated probe aFGF10 – biochemical, small-molecule microarray, fluorescence 635/667, stem cell growth factor project, primary screen (AID 1071).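 Note: score merges 667 nm spot intensity and signal to noise from triplicate slides.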 As to conditions: higher = more signal.
In test [5] the target is Neurogenic locus notch homolog protein 2 (Homo sapiens) (UniProt Q04721). The test is described as follows: small molecules binding Notch2 protein – biochemical, small-molecule microarray, 635 nm fluorescence, stem cell growth factors, primary screen (AID 1073). As to conditions: higher = more signal.
Test [6] concerns the target Pro-neuregulin-1, membrane-bound isoform (Homo sapiens) (UniProt Q02297). Kind of test: small molecules binding neuregulin-1 protein – biochemical, small-molecule microarray, fluorescence 635/667, psychiatric disease protein project, primary screen (AID 1075).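 Note: score combines 667 nm spot fluorescence with signal to noise.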 As to conditions: NRG1 binding, 635 nm fluorescence, higher = more signal.
Test [7] deals with Neuregulin-1 EGF-like domain. The test is described as follows: small molecules binding NRG1 EGF domain – biochemical, small-molecule microarray, 635 nm fluorescence, primary screen (AID 1081).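 Note: binding of the protein to compounds printed on small-molecule microarray slides.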 As to conditions: higher = more signal.
Test [8] can be described thus: FRG1 expression reporter modulators in myotubes – cell-based, C2C12 myotubes, firefly/Renilla luciferase, luminescence, FRG1 inhibition for FSHD, primary screen (AID 1084). As to conditions: FRG1 promoter luciferase, higher = more signal, called active from +8 up or from −8 down.
Test [9] is described as follows: small molecules captured by biotinylated probe aFST – biochemical, small-molecule microarray, fluorescence 635/667, stem cell growth factor project, primary screen (AID 1086).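 Note: score merges 667 nm fluorescence with signal-to-noise of each printed compound spot.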 As to conditions: higher = more signal.
Test [10] is described as follows: binders of probe aHhip on microarray, primary screen, stem cell growth factor project, biochemical, small-molecule microarray, fluorescence 635/667 (AID 1087).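 Note: score merges spot fluorescence at 667nm with spot signal to noise ratio.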 As to conditions: higher = more signal.
Test [11] concerns PRMT1 (protein arginine N-methyltransferase 1). Kind of test: small molecules binding arginine methyltransferase PRMT1 – biochemical, small-molecule microarray, 635 nm fluorescence, primary screen (AID 1088).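 Note: binding of Prmt1 protein to compounds spotted on small-molecule microarray slides.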 As to conditions: higher = more signal.
Test [12] can be described thus: growth effects on S. cerevisiae YJM789 – YJM789 clinical isolate, OD600, 24 h, basal, primary screen (AID 1089).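 Note: growth of clinical yeast isolate S. cerevisiae YJM 789 seeded 1000 cells per well; test concentration not given here.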 As to conditions: higher = more signal, called active from +8 up or from −8 down.
Test [13] in a line: S. pombe growth modifiers, basal conditions – strain 972, OD600, 24 h, no modulator, primary screen (AID 1090).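 Note: basal condition with compound alone and no growth modifier present; test concentration not given here.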 As to conditions: S. pombe 972 growth, higher = more signal, called active from +8 up or from −8 down.
Test [14] is described as follows: budding yeast growth modifiers under rapamycin – strain BY4716, OD600, 96 h, primary screen (AID 1091). Note: test concentration not given here. As to conditions: S. cerevisiae BY4716 + rapamycin, higher = more signal, called active from +8 up or from −8 down.
The target of test [15] is Torsin-1A-interacting protein 2 (Homo sapiens) (UniProt Q8NFQ8). The test is described as follows: small molecules binding lysate-expressed LULL1 – cell lysate, human LULL1 lysate, 635/667 nm fluorescence, primary screen (AID 1092).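 Note: probe is lysate of COS7 cells overexpressing human LULL1; score merges per-feature 667 nm fluorescence with signal-to-noise.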 As to conditions: small-molecule microarray, hLULL1 lysate binding, 635 nm fluorescence; higher = more signal.
Test [16] in a line: optical density change of DRC41 E. coli – strain DRC41, OD650, 24 h, E. coli filamentation project, primary screen (AID 1093).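 Note: MC1000 strain lacking acrAB efflux and sulA so SOS filamentation is blocked; test concentration not given here.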 As to conditions: E. coli DRC41 growth, higher = more signal, called active from +8 up or from −8 down.
Test [17] in a line: probe aLefty2 binding to arrayed compounds – biochemical, biotinylated probe, 635/667 nm fluorescence, primary screen (AID 1094).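 Note: score merges spot fluorescence near 667 nm with spot signal-to-noise ratio.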 As to conditions: small-molecule microarray, higher = more signal.
For test [18], the system named is Noggin (protein binding on small-molecule microarray). Kind of test: small molecules binding Noggin protein – biochemical, 635/667 nm fluorescence, primary screen (AID 1095).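 Note: score merges 667 nm feature fluorescence with signal to noise over triplicate slides.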 As to conditions: 635 nm fluorescence, higher = more signal.
The target of test [19] is Neurogenic locus notch homolog protein 3 (Homo sapiens) (UniProt Q9UM47). The test is described as follows: small molecules binding NOTCH3 protein – biochemical, 635/667 nm fluorescence, primary screen (AID 1096). As to conditions: small-molecule microarray, 635 nm fluorescence, higher = more signal.
Test [20] can be described thus: probe aEGFR binding to arrayed compounds – biochemical, biotinylated probe, 635/667 nm fluorescence, primary screen (AID 1097).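 Note: probe is a biotinylated anti-EGFR antibody binding compounds printed on slides; score combines fluorescence near 667 nm and signal to noise of each spot.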 As to conditions: small-molecule microarray, higher = more signal.

Activity calls are given as the source filed them.

Chain of Pro-neuregulin-1, membrane-bound isoform (Homo sapiens) (Q02297 whole entry, looked up, the tested form may be a part, canonical isoform): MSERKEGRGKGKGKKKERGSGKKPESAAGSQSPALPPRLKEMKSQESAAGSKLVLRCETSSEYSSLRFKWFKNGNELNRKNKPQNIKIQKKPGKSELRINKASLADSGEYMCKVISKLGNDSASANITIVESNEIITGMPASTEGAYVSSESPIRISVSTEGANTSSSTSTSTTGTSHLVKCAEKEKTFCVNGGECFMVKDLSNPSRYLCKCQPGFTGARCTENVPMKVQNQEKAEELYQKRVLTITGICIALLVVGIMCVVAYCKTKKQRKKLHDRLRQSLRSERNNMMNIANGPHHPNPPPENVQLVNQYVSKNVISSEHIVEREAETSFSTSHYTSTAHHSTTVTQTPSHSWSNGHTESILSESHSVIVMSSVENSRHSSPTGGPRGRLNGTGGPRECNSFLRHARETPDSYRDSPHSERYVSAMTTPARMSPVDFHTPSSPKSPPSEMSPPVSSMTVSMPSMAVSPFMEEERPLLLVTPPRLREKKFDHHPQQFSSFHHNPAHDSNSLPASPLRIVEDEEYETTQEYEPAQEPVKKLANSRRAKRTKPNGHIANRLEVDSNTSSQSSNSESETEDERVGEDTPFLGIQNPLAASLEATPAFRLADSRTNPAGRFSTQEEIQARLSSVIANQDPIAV
Chain of Neurogenic locus notch homolog protein 2 (Homo sapiens) (Q04721 whole entry, looked up, canonical isoform): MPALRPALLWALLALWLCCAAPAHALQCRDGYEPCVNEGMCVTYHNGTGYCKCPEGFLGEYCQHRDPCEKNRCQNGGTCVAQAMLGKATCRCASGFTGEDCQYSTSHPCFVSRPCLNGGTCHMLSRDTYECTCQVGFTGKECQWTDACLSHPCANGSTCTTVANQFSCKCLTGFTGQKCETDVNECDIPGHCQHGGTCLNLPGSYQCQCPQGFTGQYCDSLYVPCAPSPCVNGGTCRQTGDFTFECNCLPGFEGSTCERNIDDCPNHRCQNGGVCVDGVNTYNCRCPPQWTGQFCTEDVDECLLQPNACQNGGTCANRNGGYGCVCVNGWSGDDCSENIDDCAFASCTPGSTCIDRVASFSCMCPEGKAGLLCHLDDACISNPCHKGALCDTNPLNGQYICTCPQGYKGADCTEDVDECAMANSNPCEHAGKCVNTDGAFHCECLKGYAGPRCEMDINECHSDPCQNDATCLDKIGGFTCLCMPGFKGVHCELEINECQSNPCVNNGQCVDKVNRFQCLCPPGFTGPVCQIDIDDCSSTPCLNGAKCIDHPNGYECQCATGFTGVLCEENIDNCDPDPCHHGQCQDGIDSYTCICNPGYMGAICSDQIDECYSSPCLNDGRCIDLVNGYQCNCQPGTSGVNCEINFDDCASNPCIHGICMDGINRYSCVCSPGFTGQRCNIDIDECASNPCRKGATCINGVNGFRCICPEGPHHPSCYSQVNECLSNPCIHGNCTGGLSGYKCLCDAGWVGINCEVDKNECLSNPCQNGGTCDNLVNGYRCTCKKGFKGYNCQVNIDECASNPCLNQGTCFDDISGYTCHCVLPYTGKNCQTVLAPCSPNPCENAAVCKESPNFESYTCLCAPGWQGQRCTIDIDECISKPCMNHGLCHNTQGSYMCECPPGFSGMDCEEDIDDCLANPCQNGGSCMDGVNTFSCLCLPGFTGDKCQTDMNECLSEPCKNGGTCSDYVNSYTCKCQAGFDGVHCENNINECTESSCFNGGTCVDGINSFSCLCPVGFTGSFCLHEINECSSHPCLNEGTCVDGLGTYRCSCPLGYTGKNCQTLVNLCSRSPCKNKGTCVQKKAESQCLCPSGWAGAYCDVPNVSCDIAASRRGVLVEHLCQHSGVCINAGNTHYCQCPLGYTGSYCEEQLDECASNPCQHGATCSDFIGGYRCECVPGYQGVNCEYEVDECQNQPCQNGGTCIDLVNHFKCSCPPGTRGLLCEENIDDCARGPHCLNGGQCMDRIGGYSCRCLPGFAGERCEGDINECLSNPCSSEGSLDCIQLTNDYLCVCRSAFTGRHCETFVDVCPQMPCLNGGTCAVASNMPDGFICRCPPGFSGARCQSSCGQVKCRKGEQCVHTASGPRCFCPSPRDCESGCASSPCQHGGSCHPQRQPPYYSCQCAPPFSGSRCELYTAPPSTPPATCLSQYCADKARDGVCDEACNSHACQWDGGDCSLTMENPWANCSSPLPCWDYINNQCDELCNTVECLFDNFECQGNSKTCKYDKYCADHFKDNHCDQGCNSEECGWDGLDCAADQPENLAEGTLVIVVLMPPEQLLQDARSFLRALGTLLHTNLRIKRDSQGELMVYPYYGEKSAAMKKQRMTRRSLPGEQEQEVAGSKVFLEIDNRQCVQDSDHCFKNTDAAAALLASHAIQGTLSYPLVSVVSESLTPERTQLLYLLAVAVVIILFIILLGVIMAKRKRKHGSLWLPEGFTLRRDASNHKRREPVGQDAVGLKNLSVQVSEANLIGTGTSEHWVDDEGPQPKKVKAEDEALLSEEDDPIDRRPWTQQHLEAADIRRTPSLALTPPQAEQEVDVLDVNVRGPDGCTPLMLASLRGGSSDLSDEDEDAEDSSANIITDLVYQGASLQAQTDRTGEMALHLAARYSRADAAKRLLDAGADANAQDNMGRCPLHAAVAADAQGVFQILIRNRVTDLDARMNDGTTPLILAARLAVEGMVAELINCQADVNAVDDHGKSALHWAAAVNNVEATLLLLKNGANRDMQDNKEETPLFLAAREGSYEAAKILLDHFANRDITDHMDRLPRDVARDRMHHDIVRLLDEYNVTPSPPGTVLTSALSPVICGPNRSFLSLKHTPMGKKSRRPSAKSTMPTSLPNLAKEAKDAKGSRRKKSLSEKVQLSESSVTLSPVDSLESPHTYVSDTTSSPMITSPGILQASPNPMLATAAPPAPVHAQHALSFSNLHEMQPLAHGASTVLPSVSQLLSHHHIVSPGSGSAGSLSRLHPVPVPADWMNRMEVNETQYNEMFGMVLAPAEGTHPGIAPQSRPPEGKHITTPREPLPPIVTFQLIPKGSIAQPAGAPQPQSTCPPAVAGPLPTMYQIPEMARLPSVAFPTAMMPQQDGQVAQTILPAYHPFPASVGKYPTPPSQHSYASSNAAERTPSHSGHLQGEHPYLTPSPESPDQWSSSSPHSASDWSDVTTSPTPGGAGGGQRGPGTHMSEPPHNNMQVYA
Chain of Torsin-1A-interacting protein 2 (Homo sapiens) (Q8NFQ8 whole entry, looked up): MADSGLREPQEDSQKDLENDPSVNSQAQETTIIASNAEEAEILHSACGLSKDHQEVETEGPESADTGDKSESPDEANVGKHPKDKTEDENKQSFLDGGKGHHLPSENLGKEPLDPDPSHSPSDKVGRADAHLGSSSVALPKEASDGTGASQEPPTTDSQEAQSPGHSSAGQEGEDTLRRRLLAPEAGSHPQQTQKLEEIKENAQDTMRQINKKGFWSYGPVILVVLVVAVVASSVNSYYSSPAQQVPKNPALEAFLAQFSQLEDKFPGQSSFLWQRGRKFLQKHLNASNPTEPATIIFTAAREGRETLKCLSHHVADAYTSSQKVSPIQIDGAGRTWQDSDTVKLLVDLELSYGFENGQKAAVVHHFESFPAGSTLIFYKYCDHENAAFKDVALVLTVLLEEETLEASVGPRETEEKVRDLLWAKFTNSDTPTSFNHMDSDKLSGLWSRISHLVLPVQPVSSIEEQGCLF

With `CCc1cc2c(nc1CC)CCN(CCC(C)=NOC(C)CN1CCCc3nc(C)c(C)cc31)C2` (stereo not given), the composite z-score in [1] is 0.271; in test [2] it was 1.29; in test [3] it was 0.131; in test [4], 0.16; in [5] it was 1.35; in [6], 0.408. Also, the composite z-score in test [7] was 1.17; in [9], 1.15; in [10] it was 1.17; in [11], 1.37; in test [15], 1.41; in test [17] it was 0.696. Also, the figures for the composite z-score in test [18], in test [19] and in [20] were 1.13, 0.986 and 0.391, respectively. Moreover, the z-score is 1.04 (inactive) in test [8]; -2.1 (inactive) in test [12]; -1.74 (inactive) in [13]; -1.28 (inactive) in [14]; 0.517 (inactive) in test [16].

For the molecule `CC(=O)OC[C@H]1O[C@@H](ON=C[C@@H](C)[C@H](OCc2ccccc2)C(C)C)[C@H](OC(C)=O)[C@@H](OC(C)=O)[C@@H]1OC(C)=O`, the composite z-score in test [1] is -0.624; in test [2], 1.69; in test [3], -0.0959; in test [4], 0.372; in test [5], 0.55; in test [6], -0.927. For the same molecule, the composite z-score in test [7] is -1.19; in [9], 0.304; in [10] it was -0.134; in [11], 1.48; in test [15] it was -1.59; in [17], -0.114. In addition, the composite z-score in test [18] is 0.605; in [19] it was 0.751; in test [20] it was 0.0359. The z-score in [8] was -0.703 (inactive); in [12] it was 0.475 (inactive); in test [13] it was 0.0572 (inactive); in test [14] it was -0.17 (inactive); in test [16] it was -0.057 (inactive).

In the case of `CO[C@@H]1COC(=O)CC=C[C@@H](C)[C@H](OC)COC(=O)[C@H](COCc2ccccc2)NC(=O)CC=C[C@H]1C`, the composite z-score was 0.0122 in test [1]; 0.843 in test [2]; -0.0775 in test [3]; -0.0228 in test [4]; -0.0992 in [5]; -0.673 in test [6]. In addition, the composite z-score in [7] is -0.831; in test [9], -0.455; in [10] it was -0.0618; in [11], 0.234; in [15] it was -1.32; in test [17], -0.185. In addition, the values for the composite z-score in [18], in [19] and in test [20] were 0.846, -0.778 and -0.231, respectively. The z-score in [8] was -0.886 (inactive); in test [12], 0.122 (inactive); in test [13] it was -0.556 (inactive); in [14] it was -0.0857 (inactive); in test [16], 0.024 (inactive).

For `COC(=O)[C@H](C)NC(=O)CCC1CC(OC(=O)NCc2cccc3ccccc23)CC2(CCCC(COC(=O)NCCc3ccc(Cl)cc3)O2)O1` (stereo not given in full), the composite z-score in [1] is -0.489; in test [2], -0.0486; in test [3], -0.0788; in test [4], 0.487; in test [5], 1.09; in [6], 0.567. In addition, the composite z-score in test [7] is 0.73; in test [9] it was 0.171; in [10] it was -0.0994; in test [11], 1.27; in test [15], 1.57; in test [17], -0.145. For the same molecule, the composite z-score in test [18] was 0.328; in test [19] it was 1.13; in [20] it was -0.0967. Moreover, the z-score in test [8] is 1.93 (inactive); in test [12] it was -0.915 (inactive); in [13], -0.253 (inactive); in test [14], 0.511 (inactive); in [16], 0.129 (inactive).

As for `CC1CC/C=C\[C@H]2OC34C=CCN(C(C)C)C(=O)[C@H]3N(CCCO)C(=O)[C@@H]4C2C(=O)O1` (stereo not given in full), the composite z-score in test [1] is 0.456; in test [2] it was 1.1; in test [3] it was -0.175; in [4], 0.245; in test [5], -0.673; in [6], 1.19. Also, the composite z-score was 0.866 in [7]; -0.5 in test [9]; 0.214 in test [10]; 1.04 in [11]; 1.29 in test [15]; 0.131 in [17]. Besides, the figures for the composite z-score in test [18], in test [19] and in test [20] were -1.42, -0.344 and -0.214, respectively. The z-score in [8] is -0.345 (inactive); in [12], -1.36 (inactive); in [13], -1.14 (inactive); in test [14] it was -0.24 (inactive); in test [16], 1.14 (inactive).
